As usually defined, the IC90 is the concentration needed for an effect of 90%.

Experimental findings from ChEMBL document CHEMBL1201862, “PubChem BioAssay data set” (2004) are described below.

Results with a measured potency or affinity are listed apart.

The experiment is described as follows: M. tuberculosis growth inhibition, dose response, 7H9 media, purified and synthesized compounds, set 5 (AID 504903). It is filed as functional.
`O=C(CSc1ccccn1)NC1CCCCC1`: the IC90 is > 100 µM (active). The same measure for `Cc1[nH]c2ccccc2c1C(=O)COC(=O)c1ccc([N+](=O)[O-])s1`: > 50.5 µM (active); for `CNC(=O)CSc1nc2ccccc2c(=O)[nH]1`: > 100 µM (active); for `CCCc1cc(C(N)=S)ccn1`: > 100 µM (active).
